Test results published in PubChem BioAssay (NCATS).
Results filed as inconclusive are left out. Entries that show only a call come without a potency. The source made the active and inactive calls. Calls follow the shape of the dose curve; as a rule, active = well fitted cell-killing curve with a large enough effect; inconclusive = small, poorly fitted or top-dose-only effect; inactive = flat fitted curve, though single readings scatter.

Assay: qHTS assay to identify small molecule inhibitors of chordoma cells - UCH-2 (AID 1259356)
Details: UCH-2 chordoma viability, CellTiter-Glo ATP luminescence, 48 h; series mostly up to 46.1 µM

Structure (SMILES)	Potency
CC(C)NCC1CCc2cc(CO)c([N+](=O)[O-])cc2N1 (configuration not stated)	inactive
CC1(C)S[C@@H]2[C@H](NC(=O)Cc3ccccc3)C(=O)N2[C@H]1C(=O)O	inactive
C=CCSSSCC=C	inactive
O=C(O)CCC(=O)C(=O)O	inactive
CCCCC(C)(O)C/C=C/[C@H]1[C@H](O)CC(=O)[C@@H]1CCCCCCC(=O)OC (some centres not stated)	inactive
CCOC(=O)O[C@]1(C(=O)COC(=O)CC)CC[C@H]2[C@@H]3CCC4=CC(=O)C=C[C@]4(C)[C@H]3[C@@H](O)C[C@@]21C	inactive
CCC(=O)OCC(=O)[C@@]1(OC(=O)CC)[C@H](C)C[C@H]2[C@H]3[C@H]([C@@H](O)C[C@@]21C)[C@@]1(C)C=CC(=O)C=C1C[C@H]3Cl	inactive
CCCC(=O)Nc1ncnc2c1ncn2[C@@H]1O[C@@H]2COP(=O)(O)O[C@H]2[C@H]1OC(=O)CCC	inactive
COc1cc2c(cc1O)CCN[C@]21CS[C@@H]2c3c(OC(C)=O)c(C)c4c(c3[C@H](COC1=O)N1[C@@H]2[C@H]2c3c(cc(C)c(OC)c3O)C[C@@H]([C@@H]1O)N2C)OCO4	inactive
CC1=C(/C=C/C(C)=C/C=C/C(C)=C/C=C/C=C(C)/C=C/C=C(C)/C=C/C2=C(C)CCCC2(C)C)C(C)(C)CCC1	inactive
COC(C(=O)C(O)C(C)O)C1Cc2cc3cc(OC4CC(OC5CC(O)C(O)C(C)O5)C(O)C(C)O4)c(C)c(O)c3c(O)c2C(=O)C1OC1CC(OC2CC(OC3CC(C)(O)C(O)C(C)O3)C(O)C(C)O2)C(O)C(C)O1 (configuration not stated)	inactive
CCCCCCCC(=O)O	inactive
